According to the supplement of paper PMC10042075:
Values joined by “and” are separate entries in the source; they are usually repeats but may differ in a detail not shown here. Identical values can stand only once. Counter-ions that a name gives are not always drawn.

tested on: LASCPC-01; assay: cell viability relative to DMSO control (fraction); higher = less growth inhibition (more viable cells); settings: 2 µM; 72 h
Protocol: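 High-throughput single-dose screen in the LASCPC-01 NEPC cell line in 384-well plates. Cells were treated with each compound at 2 µM for 72 h, and viability was read by CellTiter-Glo luminescence. Values are normalised to the DMSO control (compound/DMSO) from three replicates; only the 5-HT-related subset of the 7315-compound library is given.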

| Compound | cell viability |
| --- | --- |
| C[C@H]1CNCCc2ccc(Cl)cc21 [Lorcaserin HCl] | 1.18 |
| COc1cc(N)c(Cl)cc1C(=O)NC1CN2CCC1CC2 (stereo not given) [Zacopride hydrochloride] | 0.366 |
| COc1ccccc1N1CCNCC1 [1-(2-Methoxyphenyl)piperazine hydrochloride] | 0.869 |
| Cc1[nH]c2ccc(O)cc2c1CCN [2-Methyl-5-hydroxytryptamine maleate] | 0.982 |
| C[N+]1(C)C2CCC1CC(OC(=O)c1c[nH]c3ccccc13)C2 (stereo not given) [3-Tropanylindole-3-carboxylate methiodide] | 0.906 |
| CN1c2ccccc2C(NCCCCCCC(=O)O)c2ccc(Cl)cc2S1(=O)=O (stereo not given) [Tianeptine sodium] | 0.963 |
| O=[N+]([O-])c1ccc2nc(N3CCNCC3)ccc2c1 [Quipazine,6-nitro-,maleate] | 1.04 |
| CN1CCN(c2nc3ccccc3nc2Cl)CC1 | 0.966 |
| NCCc1c[nH]c2ccc(C(N)=O)cc12 [5-Carboxamidotryptamine maleate] | 1.1 |
| COc1ccc(C(CN(C)C)C2(O)CCCCC2)cc1 (stereo not given) [Venlafaxine] | 1.04 |
| CCCN(CCC)C1CCc2cccc(O)c2C1 (stereo not given) | 0.92 |
| CC(N)Cc1c[nH]c2ccc(O)cc12 (stereo not drawn) [alpha-Methyl-5-hydroxytryptamine maleate] | 1.03 |
| N#Cc1ccc(N2CCN(C(=O)COc3ccc4[nH]cc(CCN)c4c3)CC2)cc1 [Donitriptan monohydrochloride] | 1.08 |
| CC(N)Cc1c[nH]c2ccc(OCc3cccs3)cc12 (stereo not given) | 1.18 |
| Clc1ccc(C(OCCN2CCCCC2)c2ccccc2)cc1 (stereo not given) [Cloperastine hydrochloride] | 0.924 |
| CC[C@@H](CO)NC(=O)[C@@H]1C=C2c3cccc4c3c(cn4C)C[C@H]2N(C)C1 [Methysergide maleate] | 1.1 |
| CNCCc1c[nH]c2ccc(O)cc12 [N-omega-Methyl-5-hydroxytryptamine oxalate salt] | 1.11 |
| c1ccc2c(N3CCNCC3)cccc2c1 [1-(1-Naphthyl)piperazine hydrochloride] | 1.08 |
| O=c1ccc2cc3ccoc3c(O)c2o1 [Xanthotoxol] | 1.15 |
| COc1ccc2[nH]cc(CCN)c2c1 [O-Methylserotonin hydrochloride] | 0.981 |

| Compound | cell viability |
| --- | --- |
| COc1ccc2c(c1OC)CN1CCc3cc4c(cc3C1C2)OCO4 (stereo not given) [Tetrahydroberberine THB] | 0.961 |
| CN1CCC(c2c[nH]c3ccc(O)cc23)CC1 | 0.966 and 0.511 |
| NCCc1c[nH]c2ccccc12 [Tryptamine hydrochloride] | 0.96 |
| O=S1(=O)N(CCN2CC=C(c3c[nH]c4cc(F)ccc34)CC2)c2cccc3c2N1CCC3 | 0.982 |
| NCCc1c[nH]c2ccccc12 [Tryptamine] | 1.08 |
| COc1ccc2[nH]cc(C3=CCNCC3)c2c1 | 0.776 |
| NCCc1c[nH]c2ccc(O)cc12 [Serotonin HCl] | 0.977 |
| CCCN(CCC)C1CCc2cccc(O)c2C1 (stereo not given) [(?-8-Hydroxy-DPAT hydrobromide] | 1.16 |
| CN1CCN(c2cccc3[nH]c(=O)oc23)CC1 [Pardoprunox hydrochloride] | 1.03 |
| CN1C(=O)COc2c(C(=O)NC3CN4CCC3CC4)cc(Cl)cc21 (stereo not given) [Azasetron hydrochloride] | 1.44 |
| CN1C[C@H](CNC(=O)OCc2ccccc2)C[C@@H]2c3cccc4c3c(cn4C)C[C@H]21 [Metergoline] | 0.997 |
| COc1ccc(C(CN(C)C)C2(O)CCCCC2)cc1 (stereo not given) [Venlafaxine hydrochloride] | 1.06 |
| C=C[C@H]1CN2CC[C@@]3(C(=O)Nc4ccccc43)[C@@H]2C[C@@H]1/C(=C\OC)C(=O)OC [Isocorynoxeine] | 0.677 |
| C[C@H](N)CN1CCc2ccc(Br)cc21 [VER-3323 hemifumarate salt] | 1.16 |
| NCCc1c[nH]c2ccc(O)cc12 [Serotonin hydrochloride] | 0.606 |
| CCCN(CCC)[C@@H]1CCc2cccc(O)c2C1 [R-(+)-8-Hydroxy-DPAT hydrobromide] | 1.03 |
| COc1cc2c3c(c1OC)-c1ccccc1C[C@H]3N(C)CC2 [Nuciferine] | 0.818 |
| CN1C[C@H](C(=O)N[C@]2(C)O[C@@]3(O)[C@@H]4CCCN4C(=O)[C@H](Cc4ccccc4)N3C2=O)C[C@@H]2c3cccc4[nH]cc(c34)C[C@H]21 [Dihydroergotamine methanesulfonate] | 1.18 |
| CN1CCC[C@@H]1Cc1c[nH]c2ccc(Nc3ncccc3[N+](=O)[O-])cc12 | 0.897 |
| Clc1ccc([C@]23CNC[C@H]2C3)cc1Cl [Amitifadine hydrochloride] | 0.896 |
